DT40 TDP1 no CPT: qHTS for Inhibitors of human tyrosyl-DNA phosphodiesterase 1 (TDP1): qHTS in cells in absence of CPT | DT40 Tdp1-/- hTDP1 cells, no CPT, ATP luminescence, 48 h | AID 686978, 2013 | Potency, µM (doses to about 46.2 µM), without a hit: top-dose activity change, negative = growth inhibition, actives largely listed as inhibitors | 420,000 tested, 15% active; further: potency means the concentration at half of the fitted maximal effect; nearly all actives have a fitted effect of over 55% in size
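DT40 Tdp1-/-;hTDP1 cells, no CPT (DMSO vehicle only), 400 cells/well; compounds pin-transferred; ≥48 hr, 37 °C; CellTiter-Glo 30 min RT dark, luminescence read.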
Gal4-VP16 FLuc: counter-screen for ROR gamma inhibitors: Gal4-VP16 reporter; Potency, µM (top dose mostly 53.6 µM), for inactives: at the highest dose activity, negative = inhibition, hits mostly inhibitors; Drosophila S2 Gal4-VP16 UAS-luciferase, luminescence, 20 h; 310,000 tested, 3.5% active;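 further: Gal4-VP16 expression switched on by copper sulfate through the metallothionein promoter; potency means the concentration at half of the fitted maximal effect; nearly all actives have a fitted effect of over 50% in size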
RORg inh: blocks mouse ROR gamma transcriptional activity. Potency, µM (doses to about 53.6 µM), for the others: at the top dose activity change, negative = inhibition, usual class: inhibitors. Drosophila S2 Gal4-RORgamma UAS-luciferase reporter, 20 h. AID 2551. 310,000 tested, 5.4% active; further: potency means the concentration at half of the fitted maximal effect; nearly all actives have a fitted effect of over 60% in size
Target sequence (P51450 whole entry, looked up, the tested form may be a part): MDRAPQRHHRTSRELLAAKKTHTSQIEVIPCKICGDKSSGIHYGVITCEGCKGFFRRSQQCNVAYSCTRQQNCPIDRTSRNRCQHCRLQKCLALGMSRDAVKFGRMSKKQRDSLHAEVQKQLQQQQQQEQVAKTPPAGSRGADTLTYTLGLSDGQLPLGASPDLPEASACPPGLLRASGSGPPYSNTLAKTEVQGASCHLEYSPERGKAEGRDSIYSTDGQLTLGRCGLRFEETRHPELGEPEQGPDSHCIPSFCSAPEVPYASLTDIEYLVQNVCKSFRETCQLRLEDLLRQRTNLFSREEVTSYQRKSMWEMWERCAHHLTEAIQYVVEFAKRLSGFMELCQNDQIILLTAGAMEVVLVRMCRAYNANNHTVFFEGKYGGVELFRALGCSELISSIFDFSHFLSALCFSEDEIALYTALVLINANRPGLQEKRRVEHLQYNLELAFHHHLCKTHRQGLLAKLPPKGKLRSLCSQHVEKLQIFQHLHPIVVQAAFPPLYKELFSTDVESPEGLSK
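Stably transfected Drosophila Schneider cells are the test system, with ROR gamma fused to Gal4 and luciferase under UAS control; luminescence is read after 20 hr of 700 uM copper sulfate induction at ambient temperature.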
LDHA block: blocks human lactate dehydrogenase A; AID 1347041; activity change, % (values are at about 110 or 230 µM); P00338; 480,000 tested, 0.15% active; purified LDHA, NADH/diaphorase-resazurin fluorescence; active compounds read low; in the data active means activity change below about -30%; inconclusive means mostly about -25% to -30%;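 further: plate controls were DMSO wells for no effect and wells without enzyme for full effect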
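Enzyme activity of human lactate dehydrogenase 5 (2 nM; 0.06 mM NADH, 0.2 mM pyruvate, 5 min, RT) is measured via a resazurin/diaphorase fluorescence readout of residual NADH.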
IL1B secr inh: blocks inflammasome-driven IL-1 beta release; THP-1 LPS/ATP IL-1B secretion, AlphaLISA, 16 h; active compounds read low; activity change, % at 57.5 µM; 360,000 tested, 4.7% active; AID 743279; in the data active means activity change below about -50%; inconclusive means mostly about -30% to -49%
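THP-1 cells pretreated 1 hr with compounds (up to 57.5 uM final), then stimulated with LPS (250 ng/mL final) plus ATP (1.25 mM final); secreted IL-1B measured by AlphaLISA after 16 hr, decreased signal indicating inhibition.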
TDP1 cell CPT: growth inhibition of DT40 Tdp1-/-;hTDP1 cells with camptothecin (screen for TDP1 inhibitors) | Potency, µM (top dose mostly 46.2 µM), inactives show at the highest dose activity change, negative = growth inhibition, actives largely listed as inhibitors | 420,000 tested, 12% active | chicken DT40 Tdp1-/-;hTDP1 cells + 20 nM CPT, ATP luminescence, 48 h; further: potency means the concentration at half of the fitted maximal effect; nearly all actives have a fitted effect of over 55% in size
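Chicken DT40 Tdp1-/- cells stably complemented with human TDP1 were seeded at 400 cells/well in medium containing 20 nM camptothecin, exposed to pin-transferred compounds, and grown at 37 °C for at least 48 hr. Viability was read as ATP luminescence.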
The depositor's hits bear a star; u = inconclusive; x = no result given; [ ] = dose if it differs, or a comment. Sampled rows, rich in hits. Any-hit rate of the full collection: about 18%. Unless noted, the call rests on the fitted dose curve; in most records, active means well fitted curve in the direction sought with a large enough effect; inconclusive means small, poorly fitted or top-dose-only effect, or another doubt; inactive means no such curve, though single readings can be large; an effect the other way counts as inactive or inconclusive. Unless noted, on the % scale 0 is the no-effect control and ±100 the full control effect.

SMILES | DT40 TDP1 no CPT | Gal4-VP16 FLuc | RORg inh | LDHA block | IL1B secr inh | TDP1 cell CPT
COc1ccc(C(NC(=O)C2CCN(CCCc3ccccc3)CC2)c2ccccn2)cc1 (stereo not drawn) | -4.8% | x | x | -8.3 | -5.0 | 1.3%
O=C(CCc1ccccc1)Nc1nnc(-c2ccc3c(c2)CCCC3)o1 | u | u | 14.1µM* | -5.6 | -16.8 | 18.4µM*
COc1ccc2[nH]c(=O)c(CN(CCO)S(=O)(=O)c3ccc(C)cc3)cc2c1 | u | -2.2% | 23.6% | -3.5 | 0.1 | -16.4%
O=C(CC12CC3CC(CC(C3)C1)C2)NCc1ccc(Cl)cc1Cl | x | x | x | -8.6 | x | x
Cc1cc(NS(=O)(=O)c2ccc(NC(=O)/C=C/c3ccc(C)o3)cc2)nc(C)n1 | 18.4µM* | -1.9% | 6.8% | 2.5 | 7.8 | 14.6µM*
C/C(=C\C(=O)OCCCCCCCCC(=O)O)C[C@@H]1OC[C@H](C[C@@H]2O[C@H]2[C@@H](C)[C@H](C)O)[C@@H](O)[C@H]1O | 1.46µM* | -0.1% | 2.1% | -8.3 | 4.8 | 1.03µM*
C[C@]1(C(=O)NCc2cc(F)cc(C(F)(F)F)c2)C=C[C@@H](Cc2ccccc2)N1C(=O)c1ccccc1 | u | -4.0% | u | -9.0 | 8.0 | 16.4µM*
CCCn1c(SCc2ccccc2Cl)nc2c1c(=O)[nH]c(=O)n2C | x | x | x | 6.4 | x | x
CN1C(=O)/C(=C/c2cc(N=Nc3ccccc3)ccc2O)SC1=S | 23.1µM* | -11.6% | -19.0% | 11.7 | 26.8 | u
CC(=O)c1ccc(-c2ccc(/C=C(/Sc3n[nH]c(C)n3)C(=O)O)o2)cc1 | -13.2% | u | 5.62µM* | 2.2 | 28.6 | -17.0%
CCOCCCNC(=O)c1cc(-c2ccccc2)nc2ccccc12 | x | x | x | 11.6 | x | x
Cc1nc2ccc(C(=O)NCc3ccncc3)cc2nc1C | x | x | x | 0.1 | x | x
CCn1c2ccccc2c2cc(CN3CCN(C(=O)c4ccco4)CC3)ccc21 | 23.1µM* | u | u | -16.2 | -2.5 | u
CC(C)C(=O)NCCSCc1ccsc1 | x | x | x | -3.2 | x | x
O=C(Nc1ccccc1C(F)(F)F)c1nc2ccccc2nc1N1CCOCC1 | x | x | x | -2.3 | x | x
CCCn1c(SCc2nc(-c3ccccc3OCC)no2)nnc1-c1ccc(Cl)cc1 | 18.4µM* | x | x | 1.2 | x | u
COC(=O)C1CCCN1S(=O)(=O)c1ccc2ccccc2c1 (stereo not drawn) | 20.6µM* | 3.5% | -6.8% | 9.7 | 11.7 | u
CC1(C)Cc2c(sc3nc(-c4cc5ccccc5o4)n(N)c(=O)c23)CO1 | 20.6µM* | 24.6% | -11.4% | 3.1 | -3.6 | u
CCOC(=O)c1c(NC(=O)CN2C(=O)NC3(CCC(C)CC3)C2=O)sc(C)c1-c1ccc(C)cc1 (stereo not drawn) | 18.4µM* | -7.4% | -4.2% | -4.6 | 26.2 | 20.6µM*
CCOC(=O)[C@]12CCCC=C1N(Cc1ccc(Cl)cc1Cl)C(=O)[C@H](CC(=O)NCCCN1CCCC1=O)C2 | u | x | x | -3.2 | -17.0 | u
Cc1cc(NC(=O)C(C)OC(=O)c2ccc3c(c2)NC(=O)CS3)no1 (stereo not drawn) | x | x | x | -0.2 | x | x
COc1ccccc1NC(=O)CSc1nc2c(oc3ccccc32)c(=O)n1Cc1ccco1 | u | x | x | -4.4 | x | 14.6µM*
CCN(Cc1ccccc1)C(=O)c1cc2cc(OC)ccc2oc1=O | x | x | x | -8.9 | x | x
CC(C)c1ccc(NC(=O)C2Cc3c(-c4cccc(C(N)=O)c4)ccnc3O2)cc1 (stereo not drawn) | u | x | x | -6.5 | u | 16.4µM*
Cc1cc(C)cc(-n2ncc3c2CCCC3NC(=O)c2ccccc2N2CCOCC2)c1 (stereo not drawn) | 16.4µM* | -6.6% | -39.4% | -1.8 | -18.9 | u
SMILES | DT40 TDP1 no CPT | Gal4-VP16 FLuc | RORg inh | LDHA block | IL1B secr inh | TDP1 cell CPT
CCCNc1ccc(S(=O)(=O)N(CC)CC)cn1 | -90.4% | -17.7% | 41.0% | 0.0 | 3.0 | 16.4µM*
O=C(Nc1ccccc1)N1CCC(=S)Nc2ccccc21 | -1.6% | -3.7% | -35.2% | -7.0 | 22.2 | 6.8%
CCN(CC)CCNC(=O)c1cc2c(=O)n(C)c3ccccc3c2n1C | u | u | 0.9% | 10.1 | u | u
Cc1ccc(F)c(NC(=S)NC2CC2)c1 | x | x | x | 0.8 | x | x
CCn1cc(C(=O)O)c(=O)c2cc(F)c(N/N=C/c3ccccc3)cc21 | 13µM* | -2.6% | 13.3% | 2.0 | 0.0 | u
Nc1nc(COC(=O)c2ccc(O)cc2)nc2ccccc12 | x | x | x | 12.7 | x | x
COc1ccc(/C=C/C(=O)NCC2COc3ccccc3O2)c(OC)c1 (stereo not drawn) | u | u | 12.6% | 2.2 | -59.4* | -30.0%
Cc1ccc(CNC(=O)Cn2c(CO)cnc2SCC(=O)Nc2c(C)cc(C)cc2C)cc1 | x | x | x | -13.5 | x | x
Cc1nnc(NC(=O)C2CC(=O)N(Cc3ccccc3)C2)s1 (stereo not drawn) | -1.5% | 3.9% | -20.3% | -5.8 | -5.8 | -1.4%
CCCn1c(=O)n(C)c(=O)c2c(SCC(=O)NCC(c3ccccc3)N(C)C)nc(CC(C)C)nc21 (stereo not drawn) | 18.4µM* | 3.0% | u | 2.5 | u | 20.6µM*
O=C(Nc1cc(Br)ccc1I)C1CC2CCC1C2 (stereo not drawn) | x | x | x | -3.2 | x | x
COCCNC(=O)C1CCN(Cc2cc3ccccc3n2Cc2ccc(C)cc2)CC1 | 20.6µM* | x | x | 1.4 | x | 16.4µM*
COc1ccc(-c2cc3c(=O)n(CC(=O)NCc4ccc(F)cc4)ncn3n2)cc1 | u | 6.1% | -2.5% | -7.7 | 17.9 | u
CCOCCC(=O)NCc1ccc(OC)cc1 | x | x | x | -0.2 | x | x
Fc1ccccc1N1CCN(Cc2nc(-c3ccccc3)no2)CC1 | -16.0% | -2.1% | 3.6% | 4.9 | 14.9 | -12.4%
COC(=O)c1ccc2nc(-c3ccccc3)c(Cc3cccc(F)c3)n2c1 | u | x | x | 1.7 | 17.9 | u
O=C(Nc1nc(-c2ccccn2)cs1)c1ccc(-c2ccccc2F)o1 | 10.3µM* | x | x | -1.7 | 94.3 | 5.8µM*
Cc1nc2cc(NS(=O)(=O)c3cccc4cccnc34)ccc2s1 | 9.2µM* | -17.5% | 15.4%[1.91 µM] | -4.0 | -14.2 | 16.4µM*
COc1ccc([C@H]2CC(=O)C=C(c3cc(F)ccc3F)C2)cc1OC | -51.8% | x | x | -0.3 | -25.3 | u
COc1ccc(S(=O)(=O)N(C)c2ccc(C(=O)N3CCCC3)cc2)cc1OC | u | 1.6% | u | -2.7 | -9.4 | -23.0%
CSc1ccc(C2C(C#N)=C(N)Oc3c2ccc(=O)c2c(C)oc(C)c32)cc1 (stereo not drawn) | 16.4µM* | u | 6.31µM* | 8.8 | -7.6 | 18.4µM*
CC(C)c1ccc(C(=O)N(c2ccccn2)C(C)c2ccco2)cc1 (stereo not drawn) | 23.1µM* | 5.6% | 7.3% | -6.3 | 14.7 | u
COc1cc2c(cc1OC)CN(C(=O)c1oc3ccc(F)cc3c1C)CC2 | x | x | x | 12.3 | x | x
CCOC(=O)c1sc2nc(OCc3cccnc3)cc(C)c2c1N | u | x | x | 5.3 | -50.5* | u

From PubChem BioAssay
